54 molecules from PubChem BioAssay AID651597 (National Center for Advancing Translational Sciences (NCATS), 2012) can be followed below.

Hit rate of the full screen: of about 1,100 compounds, about 390 (35%) were called active. Inconclusive results (about 30%) are left out. The list shows a part of the results. Values without a mark were called inactive. Calls come from the whole dose curve; as a rule, active = well fitted inhibition curve with a large enough effect; inconclusive = small, poorly fitted or top-dose-only effect; inactive = flat fitted curve, though single readings scatter.
% is set by controls: 0 for no effect and ±100 for the full control effect; potency is the fitted concentration of half-maximal effect.

This experiment has as its target Luciferin 4-monooxygenase (Photinus pyralis) (UniProt P08659). The experiment is described as follows: qHTS of Nrf2 Activators: Hit Validation in Secondary FLuc Assay. Note: nearly all actives have a fitted effect of over 65% in size. The conditions noted are these: firefly luciferase inhibition counter-screen, luminescence; series mostly up to 57.5 µM; activity, negative = inhibition: at the top concentration. A digest of the protocol:
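Counter-screen on purified firefly luciferase with ATP and D-luciferin at Km concentrations; compounds flagged if they inhibit the enzyme, indicating possible reporter stabilization rather than ARE activation.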
Background: In qHTS, concentration-response curves come from the screen itself.
Regarding `COc1ccc(N(CCCN2C(=O)c3cccc4cccc(c34)C2=O)C(=O)c2cccc(OC)c2)cc1`, the “activity, negative = inhibition” value is 4.49%.
On the same count and under the same terms, to `CC1Oc2ccccc2OC1C(=O)Nc1ccccn1` (centres undefined) belongs -0.195%.
With `Oc1c(-c2cc(-c3ccco3)[nH]n2)ccc2ccccc12`, the Potency is 0.953 µM (active).
Take `CCc1nc(Nc2cccc(F)c2)c2oc3ccccc3c2n1`: the “activity, negative = inhibition” value is -22.6%.
`O=C(Nc1nc(-c2ccncc2)cs1)c1ccco1`: the Potency is 12 µM (active).
On the same count and under the same terms, with `CCOc1ncccc1-c1nc(-c2cccs2)no1` the figure was 15.1 µM (active).
As to `O=C(NNC(=O)C12CC3CC(CC(C3)C1)C2)c1cccc([N+](=O)[O-])c1`, the “activity, negative = inhibition” value was -24.4%.
On to `O=C(Nc1ccc(Cl)cn1)c1cnn2cccnc12`, for which the Potency was 2.39 µM (active).
On to `O=C(CSc1cccc[n+]1[O-])Nc1cc([N+](=O)[O-])ccc1Cl`, for which the “activity, negative = inhibition” value was -5.19%.
Same read-out and setting: to `Cc1cc(C)cc(NC(=O)/C=C/c2ccc([N+](=O)[O-])s2)c1` belongs 1.91%; to `O=C(CCCCCCC(=O)Nc1ccccc1)NO`, -18.5%.
As to `O=C(N=Nc1c(O)[nH]c2ccc(Br)cc12)c1ccco1`, the Potency was 10.7 µM (active).
Regarding `COc1ccc(NC(=O)C2CC(=O)N/C(=N/N=C/c3ccco3)S2)cc1` (centres undefined), the “activity, negative = inhibition” value is -14.5%.
For `Oc1ccc2ccccc2c1/C=C/c1ccc2c(Br)cc(Br)c(O)c2n1`, the Potency is 10.7 µM (active).
Same read-out and setting: with `Cc1[nH]c2ccccc2c1N=Nc1ccccc1C(=O)O` the figure was 8.49 µM (active).
As for `Cc1cc2c(cc1C)N(C(=O)CCl)CC(=O)N2`, the “activity, negative = inhibition” value was -9.54%.
Take `COc1cc(OC)cc(C(=O)O/N=C(\N)c2cccc(C)c2)c1`: the Potency is 9.53 µM (active).
The same measure, in the same setting: with `COc1ccc(O)c(-c2cc(-c3ccccc3Cl)[nH]n2)c1` the figure was 6.01 µM (active).
For the molecule `Nn1c(-c2ccccc2)nc2cc(Cl)ccc2c1=O`, the “activity, negative = inhibition” value is -1.21%.
Consider `O=C1C(Cl)=C(N2CCN(c3ccccc3[N+](=O)[O-])CC2)C(=O)c2ccccc21`, for which the Potency is 1.2 µM (active).
For `O=[N+]([O-])c1cc(Cl)cc2c1nc(NCCO)c1ccccc12`, the “activity, negative = inhibition” value was -5.22%.
As for `O=C(N/N=C/c1ccco1)Nc1ccccc1`, the Potency was 10.7 µM (active).
As for `O=[N+]([O-])c1ccc(Cl)cc1C=NNc1ccccn1`, the “activity, negative = inhibition” value was -18.3%.
The same measure, in the same setting: to `O=C(N/N=C/C(Br)=C/c1ccccc1)c1ccc([N+](=O)[O-])cc1` belongs -28.9%; to `O=[N+]([O-])c1cncc([N+](=O)[O-])c1Nc1cccc(O)c1`, 6.84%.
Regarding `O=C(/C=C\c1ccc2c(c1)OCO2)CC1(O)C(=O)Nc2ccccc21` (centres undefined), the Potency is 9.53 µM (active).
As to `CC1(O)c2ccccc2C(=O)N1CCc1ccccc1F` (centres undefined), the Potency is 6.75 µM (active).
Same read-out and setting: to `COc1cccc(C(=O)Nc2cc(Cl)c(O)c(Cl)c2)c1` belongs 12 µM (active).
As to `CCN1C(=O)/C(=C\c2ccco2)C(C(=O)OC)=C1C`, the “activity, negative = inhibition” value is -1.69%.
`Cc1cc(SCC(=O)N/N=C/c2ccco2)nc2ccccc12`: the “activity, negative = inhibition” value was -26.3%.
With `O=[N+]([O-])c1ccc(Cl)c(/C=N/n2c(-c3ccncc3)n[nH]c2=S)c1`, the Potency was 1.9 µM (active).
With `C#CCSc1nnc(-c2sc3ccccc3c2Cl)o1`, the Potency was 2.39 µM (active).
Consider `O=C(NCc1ccccc1)c1c(Cl)nc(Cl)c(Cl)c1Cl`, for which the “activity, negative = inhibition” value was 2.71%.
Take `CCn1ncc(Br)c1C(=O)Nc1cc([N+](=O)[O-])ccc1C`: the “activity, negative = inhibition” value was -0.338%.
Same read-out and setting: to `COc1ccc(Cl)cc1NC(=O)c1cc(C)no1` belongs 5.19%; to `COc1ccc(Cl)cc1NC(=O)c1cc(-c2ccccc2O)n[nH]1`, -23.7%.
`Fc1cccc2sc(Nc3nc4ccccc4s3)nc12`: the Potency is 2.13 µM (active).
With `COc1ccc(OC)c(/C=C2\SC(=S)N(Cc3cccnc3)C2=O)c1`, the “activity, negative = inhibition” value was -23.6%.
Regarding `COc1ccc(NC(=O)c2cc(-c3cccs3)on2)c(OC)c1`, the “activity, negative = inhibition” value was -23.9%.
For the molecule `O=C(O)c1ccc2c(=O)n3c(nc2c1)/C(=C/c1cccc(Cl)c1Cl)CC3`, the “activity, negative = inhibition” value is -29.6%.
With `C/C(=N\Nc1ccccn1)c1cccs1`, the Potency was 2.39 µM (active).
Same read-out and setting: with `c1coc(-c2ccnc(-n3cccc3)n2)c1` the figure was 15.1 µM (active); with `O=C(/C=C/c1ccco1)Nc1ccc(Cl)c(-c2nc3cc(Cl)ccc3o2)c1`, 10.7 µM (active); with `O=C(N/N=C\c1ccco1)Nc1cccc(Cl)c1`, 8.49 µM (active).
Still for that read-out and setting: to `Cc1ccc(S(=O)(=O)/N=C(/NNC(=O)c2cccc(Cl)c2)c2ccccc2)cc1` belongs 5.36 µM (active).
Same read-out and setting: to `COc1ccc2oc3cc(Cl)ccc3c(=O)c2c1` belongs 1.69 µM (active).
On to `Cc1cccc(N=C/C(C(=O)C(F)(F)F)=C(\O)c2ccco2)c1`, for which the Potency was 10.7 µM (active).
For `Brc1ccc2nc(-c3ccco3)c(Cc3ccsc3)n2c1`, the Potency is 5.36 µM (active).
For the molecule `COc1cc(OC)cc(-c2nc3ccccc3s2)c1`, the Potency is 3.79 µM (active).
Regarding `Cn1cc([N+](=O)[O-])c(C(=O)Nc2ccc(-c3nc4ccccc4o3)cc2)n1`, the Potency was 8.49 µM (active).
In the case of `N#Cc1ccccc1N/C=C/C(=O)c1ccc(Cl)cc1`, the Potency is 0.12 µM (active).
On to `O=C(CSc1nccc(-c2cccs2)n1)Nc1ccc(F)c(Cl)c1`, for which the “activity, negative = inhibition” value was 0.686%.
On to `C#CCSc1nc(-c2cccs2)ccc1C#N`, for which the “activity, negative = inhibition” value was -22.8%.
Still for that read-out and setting: to `COC(=O)c1cc2nc(-c3ccccc3)cc(C(F)(F)F)n2n1` belongs 0.282%.
